# Test results as given in PubChem BioAssay.
# Calls of active or inactive are those of the source.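 How the source made its calls, unless noted: active means inhibition at or above 50% at 10 µM; inactive means inhibition below 50%.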
# What was measured:
# [1] = inhibitors of TNFa-induced NFkB p65 translocation, primary screen, imaging, HUVEC, MLSMR starter and 10KST1 sets (AID 438;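 active means inhibition above 20% together with a positive visual image hit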;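 further: compound added about 3h40 before a 20 min TNFalpha stimulation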;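 on inhibition: signal is the nuclear over cytoplasmic p65 intensity ratio per well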); conditions: HUVEC TNFa-induced p65 nuclear translocation; cell count: measured here: nuclei count (cytotoxicity indicator), at 2.08 µM; inhibition: at 2 µM, stronger effect = higher value, 0% TNFa-plus-vehicle, 100% no-TNFa wells
# [2] = reduction of polyQ htt aggregates in cells – imaging, exon1htt(103Q)mCFP cells, high-content imaging, primary screen (AID 483;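 active means visual image review flags a hit and inhibition of aggregation exceeds 20%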;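 further: compound exposure lasted 3 days before fixation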;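 on nuclei count: percent of the per-plate median nuclei count of sample wells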); conditions: exon1htt(103Q)mCFP cell line, aggregate imaging, at 2 µM; inhibition of aggregation: stronger effect = higher value; nuclei count: measured here: cell count, toxicity
# [3] = endothelial E-selectin expression blockers – imaging, HUVEC, immunofluorescence, MLSMR starter and 10KST1 sets, primary screen (AID 487;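 active means visually confirmed hit in the image check and inhibition above 20%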;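 on inhibition: signal is fraction of cell area covered by stained E-selectin grains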;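 on nuclei count: 100% = median nuclei count of all wells on the same plate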); conditions: HUVEC TNFalpha-induced E-selectin immunofluorescence imaging, at 2 µM; inhibition: stronger effect = higher value; nuclei count: measured here: cell number, toxicity
# [4] = molecular target: Voltage-gated potassium channel subunit beta-2 (Rattus norvegicus) (UniProt P62483); test: inhibitors of rat Kvbeta2 reductase activity – biochemical, NADPH fluorescence, primary screen (AID 622;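 active means fluorescence slope higher than the sample average by over 3 SD, cut at about -0.22 in these data, passing the limit was not always enough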;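 further: slope of raw intensity against log time taken from 70 to 1610 s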); conditions: recombinant KvBeta, 4-cyanobenzaldehyde reduction, at 10 µM, stronger effect = higher value
# Chain of Voltage-gated potassium channel subunit beta-2 (Rattus norvegicus) (P62483 whole entry, looked up): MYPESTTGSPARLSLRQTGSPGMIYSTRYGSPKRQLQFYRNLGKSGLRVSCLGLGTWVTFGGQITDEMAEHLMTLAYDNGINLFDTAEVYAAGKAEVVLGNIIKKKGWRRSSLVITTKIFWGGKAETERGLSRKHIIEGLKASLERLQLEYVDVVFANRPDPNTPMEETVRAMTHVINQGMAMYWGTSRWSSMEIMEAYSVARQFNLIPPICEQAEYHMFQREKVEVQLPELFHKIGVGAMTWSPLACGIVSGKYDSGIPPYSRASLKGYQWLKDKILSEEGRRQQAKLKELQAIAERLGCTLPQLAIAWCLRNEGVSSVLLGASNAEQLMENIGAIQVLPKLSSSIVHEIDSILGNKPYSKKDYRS
# [5] = molecular target: Voltage-gated potassium channel subunit beta-2 (Rattus norvegicus) (UniProt P62483); test: enhancers of rat Kvbeta2 NADPH turnover – biochemical, NADPH fluorescence, primary screen (AID 623;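 active means NADPH fluorescence slope more negative than the mean of all samples by about 3 SD, 99.7% confidence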;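 further: fluorescence intensity change per second fitted from 20 to 320 s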); conditions: Recombinant KvBeta, NADPH fluorescence decrease slope, 10 min; at 10 µM; stronger effect = lower value
# [6] = molecular target: Alpha-2C adrenergic receptor (Homo sapiens) (UniProt P18825); test: compounds altering alpha2C-coupled GIRK flux – cell-based, HEK293 alpha2C/GIRK1/2, thallium flux, primary screen (AID 624;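 active means fluorescence slope after compound addition differing from the mean of all screened samples at 99.7% confidence, in either direction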;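 further: slope of fluorescence ratio to pre-addition baseline per second over 15 to 24 s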); conditions: thallium flux BTC fluorescence, at 10 µM, actives lie on both sides
# Chain of Alpha-2C adrenergic receptor (Homo sapiens) (P18825 whole entry, looked up): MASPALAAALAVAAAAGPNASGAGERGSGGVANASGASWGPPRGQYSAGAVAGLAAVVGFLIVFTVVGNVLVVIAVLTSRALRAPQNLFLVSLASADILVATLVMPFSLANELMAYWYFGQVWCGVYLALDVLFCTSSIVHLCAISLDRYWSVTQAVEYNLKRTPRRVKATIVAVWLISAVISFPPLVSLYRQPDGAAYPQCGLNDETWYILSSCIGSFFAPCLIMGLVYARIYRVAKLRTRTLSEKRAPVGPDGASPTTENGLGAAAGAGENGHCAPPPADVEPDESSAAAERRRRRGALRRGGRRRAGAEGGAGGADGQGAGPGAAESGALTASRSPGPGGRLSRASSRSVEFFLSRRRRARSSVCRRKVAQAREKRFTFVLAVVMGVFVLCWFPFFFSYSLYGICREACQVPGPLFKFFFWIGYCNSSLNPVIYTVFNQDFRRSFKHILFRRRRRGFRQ
# [7] = blockers of RIG-like receptor reporter activation – cell-based, Sendai virus stimulus, luciferase, 10K MLSCN set, TLR/RLR signaling modifier project, primary screen (AID 602276); conditions: HEK293 RL24 IRF3 luciferase reporter, at 10 µM, stronger effect = higher value;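 further: firefly luciferase from ISG56 promoter only with Renilla not read in this screen; 0% = Sendai virus plus DMSO and 100% = medium plus DMSO without virus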
# [8] = TLR3 IRF3 reporter activation blockers – cell-based, poly I:C stimulus, luciferase, 10K MLSCN set, primary screen (AID 602277;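 active means inhibition of the reporter signal at or above 50%; inactive means inhibition below 50%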); conditions: HEK293-TLR3 RL24 IRF3 luciferase reporter, at 10 µM, stronger effect = higher value
Compound,cell count [1],inhibition [1],inhibition of aggregation [2],nuclei count [2],inhibition [3],nuclei count [3],fluorescence slope [4],NADPH fluorescence slope [5],slope [6],inhibition [7],inhibition [8]
Cc1[nH]c2ccccc2c(=O)c1CN1CCCCC1,400,2.1% (inactive),-1.5% (inactive),111%,-47.3% (inactive),119%,-0.453 (inactive),-5.7e-05 (inactive),0.00287 (inactive),6.83% (inactive),36.8% (inactive)
O=C(NCCC1=CCCCC1)c1cc2c(s1)CS(=O)(=O)C2,610,6% (inactive),-19.3% (inactive),102%,31% (inactive),94.9%,-0.433 (inactive),-0.000138 (inactive),0.00559 (inactive),-7.34% (inactive),-9.88% (inactive)
O=S(=O)(c1ccc(N2CCN(c3ccc(F)cc3)CC2)cc1)N1CCCC1,230,14% (inactive),-8.7% (inactive),95.7%,-32.4% (inactive),106%,-0.476 (inactive),-2.4e-05 (inactive),0.00651 (inactive),10.2% (inactive),19.7% (inactive)
O=C(CNCC1CCCO1)Nc1ccccc1-n1cccc1 (stereo not given),671,-11.4% (inactive),1.7% (inactive),90.8%,-127% (inactive),127%,-0.291 (inactive),-4.7e-05 (inactive),0.00473 (inactive),2.08% (inactive),15% (inactive)
O=C(COc1ccccc1)N1CCN(c2ncnc3c2cnn3-c2ccccc2)CC1,476,1% (inactive),1.3% (inactive),108%,-4.4% (inactive),119%,-0.623 (inactive),-4e-05 (inactive),0.00515 (inactive),14.5% (inactive),-0.433% (inactive)
CC1(C)Cc2cccc(OCC(=O)O)c2O1,635,-2.7% (inactive),-1% (inactive),100%,-111% (inactive),108%,-0.423 (inactive),-2.7e-05 (inactive),0.00676 (inactive),11.4% (inactive),17.1% (inactive)
COc1ccc(NC(=O)CCc2ccccc2)cc1NC(=O)c1ccco1,526,2.3% (inactive),8.7% (inactive),88.9%,-61.5% (inactive),95.1%,-0.504 (inactive),-5e-05 (inactive),0.0047 (inactive),16.7% (inactive),37.2% (inactive)
CCOC(=O)c1cc2sc(C)cc2n1C(C)C(=O)OCC (stereo not given),291,0.5% (inactive),-7% (inactive),106%,-48.6% (inactive),123%,-0.607 (inactive),-3.9e-05 (inactive),0.00348 (inactive),18.2% (inactive),20.3% (inactive)
COc1ccccc1Nc1ccc(C(=O)NC2CCCCC2)cn1,406,1% (inactive),1.1% (inactive),108%,-13.6% (inactive),110%,-0.39 (inactive),-5.7e-05 (inactive),0.00711 (inactive),-10.5% (inactive),-22.4% (inactive)
O=C(Nc1ccncc1)C1CCCN(S(=O)(=O)c2cccc3cccnc23)C1 (stereo not given),686,6.8% (inactive),-328% (inactive),4.8%,-46% (inactive),104%,-0.548 (inactive),-3.9e-05 (inactive),0.00584 (inactive),40.7% (inactive),34.4% (inactive)
Cc1cc(C)nc(/N=C2\NC(=O)CC(C(=O)O)N2c2ccc(Cl)cc2)n1 (stereo not given),639,-9.7% (inactive),0.5% (inactive),101%,-44.1% (inactive),107%,-0.552 (inactive),-2.8e-05 (inactive),0.00735 (inactive),11.6% (inactive),34.3% (inactive)
Cc1cc(N=Cc2cc(Br)ccc2O)no1,330,-6.7% (inactive),-17.3% (inactive),106%,-147% (inactive),121%,-0.311 (inactive),-3.4e-05 (inactive),0.00663 (inactive),15.6% (inactive),15.7% (inactive)
CCCc1ccc(Oc2cn[nH]c2-c2ccc(O)c(C)c2O)cc1,679,5.8% (inactive),11% (inactive),98%,16% (inactive),104%,-0.602 (inactive),-1.2e-05 (inactive),0.00642 (inactive),-1.06% (inactive),-27.9% (inactive)
COc1ccc(OC)c(S(=O)(=O)N2c3ccccc3CC2C)c1 (stereo not given),609,-6.3% (inactive),4.4% (inactive),84.6%,-32% (inactive),123%,-0.566 (inactive),2.6e-06 (inactive),0.00606 (inactive),5.85% (inactive),21.2% (inactive)
COC(=O)c1c(-c2cccs2)csc1NC(=O)CN1CCOCC1,345,6% (inactive),-6.9% (inactive),106%,-22.6% (inactive),119%,-0.519 (inactive),-5.2e-05 (inactive),0.00516 (inactive),16.1% (inactive),3.26% (inactive)
